# Measurements as given in ChEMBL document CHEMBL2218924, “A broad activity screen in support of a chemogenomic map for kinase signalling research and drug discovery” (Biochem J, 2013).
# What was measured:
# [1] = target: T1, Tyrosine-protein kinase Tec (Homo sapiens) (UniProt P42680); conditions: at 10 µM
# T1 sequence (whole entry): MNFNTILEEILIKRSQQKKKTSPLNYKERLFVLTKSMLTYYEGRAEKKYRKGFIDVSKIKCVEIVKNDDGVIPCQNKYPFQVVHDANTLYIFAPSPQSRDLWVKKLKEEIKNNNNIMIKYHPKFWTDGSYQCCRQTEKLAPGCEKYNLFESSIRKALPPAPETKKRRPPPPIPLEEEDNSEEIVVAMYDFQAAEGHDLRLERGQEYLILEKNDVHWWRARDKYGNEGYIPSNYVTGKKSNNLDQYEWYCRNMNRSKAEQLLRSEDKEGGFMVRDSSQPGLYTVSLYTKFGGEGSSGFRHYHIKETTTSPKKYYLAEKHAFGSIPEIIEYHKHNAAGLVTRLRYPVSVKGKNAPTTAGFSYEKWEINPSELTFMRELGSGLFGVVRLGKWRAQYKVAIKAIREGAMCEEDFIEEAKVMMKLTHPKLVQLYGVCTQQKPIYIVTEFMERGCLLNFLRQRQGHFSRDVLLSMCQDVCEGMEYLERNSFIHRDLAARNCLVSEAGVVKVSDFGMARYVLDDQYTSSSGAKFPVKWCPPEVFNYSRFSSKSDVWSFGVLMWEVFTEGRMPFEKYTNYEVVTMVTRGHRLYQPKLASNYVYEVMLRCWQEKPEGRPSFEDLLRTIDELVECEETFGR
# [2] = target: Angiopoietin-1 receptor (Homo sapiens) (UniProt Q02763); conditions: at 1 µM
# Angiopoietin-1 receptor (Homo sapiens), sequence (Q02763 whole entry): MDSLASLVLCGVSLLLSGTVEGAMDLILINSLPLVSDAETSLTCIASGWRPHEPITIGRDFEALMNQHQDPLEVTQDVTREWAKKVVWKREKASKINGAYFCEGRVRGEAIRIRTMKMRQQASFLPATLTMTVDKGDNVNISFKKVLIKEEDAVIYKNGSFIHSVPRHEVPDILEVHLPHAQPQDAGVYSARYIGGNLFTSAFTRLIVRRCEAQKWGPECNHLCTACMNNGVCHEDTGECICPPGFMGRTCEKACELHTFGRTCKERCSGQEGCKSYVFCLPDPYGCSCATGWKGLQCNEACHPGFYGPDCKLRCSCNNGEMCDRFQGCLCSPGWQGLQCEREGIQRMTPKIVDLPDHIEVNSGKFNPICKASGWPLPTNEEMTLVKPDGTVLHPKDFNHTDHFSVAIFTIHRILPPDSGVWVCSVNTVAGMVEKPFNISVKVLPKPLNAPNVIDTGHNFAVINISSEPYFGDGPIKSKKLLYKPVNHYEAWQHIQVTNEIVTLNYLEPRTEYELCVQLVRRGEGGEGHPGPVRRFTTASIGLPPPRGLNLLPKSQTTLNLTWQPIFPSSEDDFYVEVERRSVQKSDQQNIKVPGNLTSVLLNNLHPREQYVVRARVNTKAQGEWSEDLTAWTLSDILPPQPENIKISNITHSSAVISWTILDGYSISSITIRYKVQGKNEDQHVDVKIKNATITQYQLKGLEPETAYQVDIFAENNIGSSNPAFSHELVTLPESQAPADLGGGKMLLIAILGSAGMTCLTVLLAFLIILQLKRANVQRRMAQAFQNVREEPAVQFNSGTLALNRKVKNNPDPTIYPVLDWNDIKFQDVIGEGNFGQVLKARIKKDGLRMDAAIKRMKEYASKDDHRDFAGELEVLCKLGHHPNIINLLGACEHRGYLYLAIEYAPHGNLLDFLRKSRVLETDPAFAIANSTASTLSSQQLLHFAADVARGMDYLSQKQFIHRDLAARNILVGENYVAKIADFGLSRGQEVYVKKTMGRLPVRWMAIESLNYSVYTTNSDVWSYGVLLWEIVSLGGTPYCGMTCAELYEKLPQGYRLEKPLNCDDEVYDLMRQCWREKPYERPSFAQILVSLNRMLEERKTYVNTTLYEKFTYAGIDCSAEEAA
# [3] = target: Angiopoietin-1 receptor (Homo sapiens) (UniProt Q02763); conditions: at 10 µM
# [4] = target: High affinity nerve growth factor receptor (Homo sapiens) (UniProt P04629); conditions: at 1 µM
# High affinity nerve growth factor receptor (Homo sapiens), sequence (P04629 33-796 limits assumed): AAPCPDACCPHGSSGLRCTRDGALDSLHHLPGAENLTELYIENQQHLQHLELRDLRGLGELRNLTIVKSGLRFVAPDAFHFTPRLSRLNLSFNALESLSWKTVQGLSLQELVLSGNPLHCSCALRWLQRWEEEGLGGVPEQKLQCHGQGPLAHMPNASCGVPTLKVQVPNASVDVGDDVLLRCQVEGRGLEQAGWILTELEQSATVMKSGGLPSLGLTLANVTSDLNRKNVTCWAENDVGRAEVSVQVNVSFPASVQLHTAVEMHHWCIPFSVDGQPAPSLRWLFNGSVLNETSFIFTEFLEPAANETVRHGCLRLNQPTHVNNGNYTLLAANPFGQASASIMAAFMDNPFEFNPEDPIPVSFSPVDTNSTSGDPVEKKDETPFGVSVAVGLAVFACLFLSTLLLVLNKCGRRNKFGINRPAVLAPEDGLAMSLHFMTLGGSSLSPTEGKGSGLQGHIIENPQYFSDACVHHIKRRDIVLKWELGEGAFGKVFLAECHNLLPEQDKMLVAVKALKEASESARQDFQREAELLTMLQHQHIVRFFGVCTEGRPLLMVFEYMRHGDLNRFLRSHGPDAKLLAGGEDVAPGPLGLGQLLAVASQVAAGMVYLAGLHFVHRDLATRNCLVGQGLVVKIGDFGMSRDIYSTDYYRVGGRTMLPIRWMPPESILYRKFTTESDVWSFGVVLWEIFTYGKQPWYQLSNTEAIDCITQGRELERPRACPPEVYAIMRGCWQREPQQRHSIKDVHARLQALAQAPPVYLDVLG
# [5] = target: High affinity nerve growth factor receptor (Homo sapiens) (UniProt P04629); conditions: at 10 µM
# [6] = target: BDNF/NT-3 growth factors receptor (Homo sapiens) (UniProt Q16620); conditions: at 1 µM
# BDNF/NT-3 growth factors receptor (Homo sapiens), sequence (Q16620 32-822 limits assumed): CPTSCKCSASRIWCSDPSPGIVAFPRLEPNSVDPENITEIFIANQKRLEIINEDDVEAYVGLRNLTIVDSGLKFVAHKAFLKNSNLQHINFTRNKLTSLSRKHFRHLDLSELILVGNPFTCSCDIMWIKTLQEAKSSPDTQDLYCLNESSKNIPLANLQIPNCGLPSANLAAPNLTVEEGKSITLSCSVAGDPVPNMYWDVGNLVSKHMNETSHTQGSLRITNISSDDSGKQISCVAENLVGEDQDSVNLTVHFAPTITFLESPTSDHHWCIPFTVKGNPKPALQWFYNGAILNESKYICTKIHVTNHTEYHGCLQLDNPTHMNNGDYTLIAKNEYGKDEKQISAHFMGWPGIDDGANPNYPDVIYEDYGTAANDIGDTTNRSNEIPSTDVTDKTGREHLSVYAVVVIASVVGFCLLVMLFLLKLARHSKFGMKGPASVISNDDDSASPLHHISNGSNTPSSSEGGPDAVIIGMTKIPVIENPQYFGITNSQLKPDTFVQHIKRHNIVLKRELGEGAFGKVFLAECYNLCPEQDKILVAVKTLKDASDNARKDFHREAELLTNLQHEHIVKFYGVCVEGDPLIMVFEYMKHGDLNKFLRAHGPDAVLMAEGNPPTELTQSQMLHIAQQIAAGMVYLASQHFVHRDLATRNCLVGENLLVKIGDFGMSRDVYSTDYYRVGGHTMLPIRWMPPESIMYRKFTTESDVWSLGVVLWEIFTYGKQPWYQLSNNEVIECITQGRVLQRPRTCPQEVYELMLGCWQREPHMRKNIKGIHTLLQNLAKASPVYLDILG
# [7] = target: BDNF/NT-3 growth factors receptor (Homo sapiens) (UniProt Q16620); conditions: at 10 µM
# [8] = target: T2, Tyrosine-protein kinase TXK (Homo sapiens) (UniProt P42681); conditions: at 10 µM
# T2 sequence (whole entry): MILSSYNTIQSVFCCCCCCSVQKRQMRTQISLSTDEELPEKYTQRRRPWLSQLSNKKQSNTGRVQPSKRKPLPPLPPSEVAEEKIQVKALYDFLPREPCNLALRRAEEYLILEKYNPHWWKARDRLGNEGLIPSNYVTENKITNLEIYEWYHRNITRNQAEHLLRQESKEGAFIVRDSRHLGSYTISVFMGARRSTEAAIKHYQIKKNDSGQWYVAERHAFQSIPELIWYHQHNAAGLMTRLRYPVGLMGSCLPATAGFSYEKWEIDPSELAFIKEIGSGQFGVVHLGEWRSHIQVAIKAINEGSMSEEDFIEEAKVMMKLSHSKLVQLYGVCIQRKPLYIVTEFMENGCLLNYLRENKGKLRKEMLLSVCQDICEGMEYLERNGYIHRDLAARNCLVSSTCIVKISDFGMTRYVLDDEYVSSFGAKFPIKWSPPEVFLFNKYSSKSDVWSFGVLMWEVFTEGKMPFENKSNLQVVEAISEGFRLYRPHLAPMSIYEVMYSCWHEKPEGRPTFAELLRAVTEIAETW
# [9] = target: T3, Serine/threonine-protein kinase ULK2 (Homo sapiens) (UniProt Q8IYT8); conditions: at 1 µM
# T3 sequence (whole entry): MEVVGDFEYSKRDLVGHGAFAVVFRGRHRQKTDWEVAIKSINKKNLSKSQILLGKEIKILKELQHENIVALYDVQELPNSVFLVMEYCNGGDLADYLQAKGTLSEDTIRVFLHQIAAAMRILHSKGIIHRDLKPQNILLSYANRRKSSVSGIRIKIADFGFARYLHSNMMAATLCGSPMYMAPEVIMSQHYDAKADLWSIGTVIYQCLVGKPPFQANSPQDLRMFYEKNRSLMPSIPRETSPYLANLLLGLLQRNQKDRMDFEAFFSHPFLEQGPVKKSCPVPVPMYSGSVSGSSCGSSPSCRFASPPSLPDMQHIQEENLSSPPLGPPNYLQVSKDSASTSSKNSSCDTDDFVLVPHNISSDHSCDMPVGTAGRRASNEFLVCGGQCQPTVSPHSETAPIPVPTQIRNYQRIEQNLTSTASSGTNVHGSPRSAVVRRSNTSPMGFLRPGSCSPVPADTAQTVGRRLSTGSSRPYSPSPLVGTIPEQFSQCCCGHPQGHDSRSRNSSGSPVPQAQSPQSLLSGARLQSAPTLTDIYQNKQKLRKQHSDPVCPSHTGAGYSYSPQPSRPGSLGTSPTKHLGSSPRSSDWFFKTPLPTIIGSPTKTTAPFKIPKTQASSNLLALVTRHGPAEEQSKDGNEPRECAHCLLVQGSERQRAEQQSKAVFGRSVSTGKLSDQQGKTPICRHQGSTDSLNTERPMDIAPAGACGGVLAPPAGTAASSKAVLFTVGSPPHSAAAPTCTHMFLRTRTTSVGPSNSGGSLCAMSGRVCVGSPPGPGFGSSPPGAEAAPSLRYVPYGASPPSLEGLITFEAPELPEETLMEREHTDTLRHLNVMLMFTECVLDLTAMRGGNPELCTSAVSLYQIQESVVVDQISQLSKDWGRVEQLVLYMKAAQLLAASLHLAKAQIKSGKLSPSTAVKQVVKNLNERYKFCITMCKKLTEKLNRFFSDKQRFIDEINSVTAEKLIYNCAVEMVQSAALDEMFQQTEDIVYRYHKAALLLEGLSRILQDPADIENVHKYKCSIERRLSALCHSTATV
# [10] = target: T3, Serine/threonine-protein kinase ULK2 (Homo sapiens); conditions: at 10 µM
# [11] = target: T4, Serine/threonine-protein kinase ULK3 (Homo sapiens) (UniProt Q6PHR2); conditions: at 1 µM
# T4 sequence (whole entry): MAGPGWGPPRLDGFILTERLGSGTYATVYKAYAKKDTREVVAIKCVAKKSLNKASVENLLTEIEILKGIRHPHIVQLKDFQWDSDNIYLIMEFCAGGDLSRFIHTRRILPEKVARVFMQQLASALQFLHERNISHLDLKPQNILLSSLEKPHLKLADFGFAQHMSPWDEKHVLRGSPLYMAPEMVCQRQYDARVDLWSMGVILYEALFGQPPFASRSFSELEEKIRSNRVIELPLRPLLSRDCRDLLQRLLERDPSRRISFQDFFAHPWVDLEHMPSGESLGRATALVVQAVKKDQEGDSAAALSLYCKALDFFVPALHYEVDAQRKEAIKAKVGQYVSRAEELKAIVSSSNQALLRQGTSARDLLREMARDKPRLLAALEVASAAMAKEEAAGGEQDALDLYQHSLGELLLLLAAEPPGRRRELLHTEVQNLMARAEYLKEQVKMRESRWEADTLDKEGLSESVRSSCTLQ
# [12] = target: T4, Serine/threonine-protein kinase ULK3 (Homo sapiens); conditions: at 10 µM
# [13] = target: Serine/threonine-protein kinase VRK2 (Homo sapiens) (UniProt Q86Y07); conditions: at 1 µM
# [14] = target: Serine/threonine-protein kinase VRK2 (Homo sapiens) (UniProt Q86Y07); conditions: at 10 µM
# [15] = target: Serine/threonine-protein kinase WNK2 (Homo sapiens) (UniProt Q9Y3S1); conditions: at 1 µM;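 further: residual WNK2 kinase activity expressed as percent of uninhibited control, assayed in MOPS buffer at pH 7.0 containing EDTA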
# Serine/threonine-protein kinase WNK2 (Homo sapiens), sequence (Q9Y3S1 whole entry): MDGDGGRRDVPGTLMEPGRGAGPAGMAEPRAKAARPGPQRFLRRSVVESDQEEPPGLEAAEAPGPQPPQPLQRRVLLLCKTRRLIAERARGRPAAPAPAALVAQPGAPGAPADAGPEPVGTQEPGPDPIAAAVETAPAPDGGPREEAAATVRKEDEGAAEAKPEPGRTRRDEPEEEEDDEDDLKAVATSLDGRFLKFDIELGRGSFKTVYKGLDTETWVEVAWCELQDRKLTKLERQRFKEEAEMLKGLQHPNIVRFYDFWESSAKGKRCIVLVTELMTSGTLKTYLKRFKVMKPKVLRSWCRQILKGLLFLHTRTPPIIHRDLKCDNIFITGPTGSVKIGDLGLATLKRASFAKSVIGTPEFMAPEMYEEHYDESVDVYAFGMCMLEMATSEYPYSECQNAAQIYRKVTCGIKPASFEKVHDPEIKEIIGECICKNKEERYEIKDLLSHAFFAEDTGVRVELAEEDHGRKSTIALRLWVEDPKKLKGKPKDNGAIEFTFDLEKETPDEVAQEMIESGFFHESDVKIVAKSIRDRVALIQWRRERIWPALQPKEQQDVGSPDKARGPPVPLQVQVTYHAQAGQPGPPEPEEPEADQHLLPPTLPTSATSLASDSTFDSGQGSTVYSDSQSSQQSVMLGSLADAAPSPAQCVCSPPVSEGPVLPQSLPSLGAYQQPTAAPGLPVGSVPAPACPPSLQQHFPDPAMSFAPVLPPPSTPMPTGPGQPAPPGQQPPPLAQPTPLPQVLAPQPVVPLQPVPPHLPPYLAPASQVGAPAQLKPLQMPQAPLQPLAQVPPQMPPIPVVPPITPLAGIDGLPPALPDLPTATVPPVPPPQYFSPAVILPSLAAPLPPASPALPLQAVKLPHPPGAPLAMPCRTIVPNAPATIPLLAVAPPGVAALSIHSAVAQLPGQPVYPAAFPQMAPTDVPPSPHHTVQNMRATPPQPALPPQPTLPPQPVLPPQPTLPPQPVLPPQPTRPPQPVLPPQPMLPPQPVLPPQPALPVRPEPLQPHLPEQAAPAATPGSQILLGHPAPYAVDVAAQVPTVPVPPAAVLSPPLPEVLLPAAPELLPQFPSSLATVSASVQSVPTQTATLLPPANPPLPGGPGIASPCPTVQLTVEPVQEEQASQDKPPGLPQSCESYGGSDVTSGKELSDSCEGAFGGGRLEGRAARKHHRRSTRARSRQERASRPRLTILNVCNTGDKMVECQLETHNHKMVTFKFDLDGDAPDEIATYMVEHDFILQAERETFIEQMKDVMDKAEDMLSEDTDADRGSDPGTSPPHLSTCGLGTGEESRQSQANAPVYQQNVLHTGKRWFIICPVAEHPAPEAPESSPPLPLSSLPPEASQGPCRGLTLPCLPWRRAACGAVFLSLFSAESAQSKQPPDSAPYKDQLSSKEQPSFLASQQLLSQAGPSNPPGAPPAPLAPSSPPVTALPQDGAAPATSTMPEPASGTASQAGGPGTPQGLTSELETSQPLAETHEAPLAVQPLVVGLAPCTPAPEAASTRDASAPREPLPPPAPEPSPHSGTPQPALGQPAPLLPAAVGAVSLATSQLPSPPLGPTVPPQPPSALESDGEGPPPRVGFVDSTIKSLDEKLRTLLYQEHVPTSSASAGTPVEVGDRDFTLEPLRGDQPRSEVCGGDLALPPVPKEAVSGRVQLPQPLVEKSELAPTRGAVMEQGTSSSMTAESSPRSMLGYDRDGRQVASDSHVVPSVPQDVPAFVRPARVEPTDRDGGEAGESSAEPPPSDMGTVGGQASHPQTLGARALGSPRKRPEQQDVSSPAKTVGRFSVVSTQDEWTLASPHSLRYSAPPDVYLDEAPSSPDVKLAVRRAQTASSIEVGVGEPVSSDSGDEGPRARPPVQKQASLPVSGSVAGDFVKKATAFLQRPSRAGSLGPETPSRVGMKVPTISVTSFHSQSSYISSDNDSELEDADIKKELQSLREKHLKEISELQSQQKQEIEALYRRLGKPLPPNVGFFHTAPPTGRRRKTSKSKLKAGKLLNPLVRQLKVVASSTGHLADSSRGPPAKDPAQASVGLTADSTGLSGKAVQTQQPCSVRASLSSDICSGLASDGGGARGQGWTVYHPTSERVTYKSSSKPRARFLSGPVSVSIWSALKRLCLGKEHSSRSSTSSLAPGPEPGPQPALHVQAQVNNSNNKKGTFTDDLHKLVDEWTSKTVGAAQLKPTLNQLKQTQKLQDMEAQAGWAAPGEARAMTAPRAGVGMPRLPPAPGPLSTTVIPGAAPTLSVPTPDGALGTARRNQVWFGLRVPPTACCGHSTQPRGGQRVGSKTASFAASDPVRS
# [16] = target: T5, Testis-specific serine/threonine-protein kinase 1 (Homo sapiens) (UniProt Q9BXA7); conditions: at 1 µM
# T5 sequence (whole entry): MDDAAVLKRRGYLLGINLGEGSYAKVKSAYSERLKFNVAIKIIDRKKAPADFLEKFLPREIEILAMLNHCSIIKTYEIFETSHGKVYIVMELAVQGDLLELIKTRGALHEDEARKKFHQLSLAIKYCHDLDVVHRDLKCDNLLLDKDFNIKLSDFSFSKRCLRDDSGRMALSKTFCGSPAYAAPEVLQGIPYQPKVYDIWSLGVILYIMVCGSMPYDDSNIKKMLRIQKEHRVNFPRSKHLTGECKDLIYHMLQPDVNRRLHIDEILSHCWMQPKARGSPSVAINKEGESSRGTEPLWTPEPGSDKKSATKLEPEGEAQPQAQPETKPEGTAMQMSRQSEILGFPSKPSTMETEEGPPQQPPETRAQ
# [17] = target: T1, Tyrosine-protein kinase Tec (Homo sapiens); conditions: at 1 µM
# [18] = target: T2, Tyrosine-protein kinase TXK (Homo sapiens); conditions: at 1 µM
# [19] = target: T6, Testis-specific serine/threonine-protein kinase 2 (Homo sapiens) (UniProt Q96PF2); conditions: at 10 µM
# T6 sequence (whole entry): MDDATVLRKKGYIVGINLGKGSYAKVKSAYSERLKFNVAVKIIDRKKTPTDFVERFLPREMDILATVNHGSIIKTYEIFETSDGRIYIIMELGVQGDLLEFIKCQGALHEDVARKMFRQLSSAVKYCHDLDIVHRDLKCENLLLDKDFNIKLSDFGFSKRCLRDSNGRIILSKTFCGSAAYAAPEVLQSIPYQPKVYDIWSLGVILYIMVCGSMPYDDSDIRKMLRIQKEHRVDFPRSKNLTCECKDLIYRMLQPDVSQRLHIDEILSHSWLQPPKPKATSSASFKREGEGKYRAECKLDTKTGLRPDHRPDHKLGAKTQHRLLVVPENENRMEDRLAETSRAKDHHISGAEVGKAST
# [20] = target: T5, Testis-specific serine/threonine-protein kinase 1 (Homo sapiens); conditions: at 10 µM
compound,measurement,setting,value
COc1ccc2c(c1)c(C1=C(c3c[nH]c4ccccc34)C(=O)NC1=O)cn2CCCN(C)C,residual activity,[1],63%
same,residual activity,[2],99%
same,residual activity,[3],36%
same,residual activity,[4],72%
same,residual activity,[5],35%
same,residual activity,[6],77%
same,residual activity,[7],43%
same,residual activity,[8],73%
same,residual activity,[9],101%
same,residual activity,[10],82%
same,residual activity,[11],100%
same,residual activity,[12],59%
same,residual activity,[13],102% (inactive)
same,residual activity,[14],69%
same,residual activity,[15],107% (inactive)
Nc1ncnc2[nH]nc(Nc3ccc(F)cc3)c12,residual activity,[16],108%
same,residual activity,[17],82%
same,residual activity,[1],21%
same,residual activity,[2],104%
same,residual activity,[3],79%
same,residual activity,[4],78%
same,residual activity,[5],40%
same,residual activity,[6],123%
same,residual activity,[18],66%
same,residual activity,[8],18%
same,residual activity,[9],120%
same,residual activity,[10],95%
same,residual activity,[11],97%
same,residual activity,[12],74%
same,residual activity,[13],97% (inactive)
same,residual activity,[14],81%
same,residual activity,[15],101% (inactive)
O=S(=O)(c1cccc2cnccc12)N1CCCNCC1,residual activity,[6],83%
NC(=O)c1ccc(-c2nc(-c3ccc4c(c3)OCCO4)c(-c3ccccn3)[nH]2)cc1,residual activity,[19],63%
same,residual activity,[17],96%
same,residual activity,[1],91%
same,residual activity,[3],72%
same,residual activity,[4],95%
same,residual activity,[5],82%
same,residual activity,[6],96%
same,residual activity,[7],68%
same,residual activity,[18],90%
same,residual activity,[8],94%
same,residual activity,[13],118% (inactive)
same,residual activity,[14],98%
COc1ccc(-c2cnc3c(-c4ccsc4)cnn3c2)cc1,residual activity,[16],98%
same,residual activity,[20],96%
same,residual activity,[4],76%
same,residual activity,[5],88%
same,residual activity,[6],66%
same,residual activity,[7],73%
same,residual activity,[18],70%
same,residual activity,[8],83%
same,residual activity,[9],99%
same,residual activity,[10],96%
same,residual activity,[11],96%
same,residual activity,[12],90%
NC(=O)c1cccc(-c2cc(Nc3ccc(OC(F)(F)F)cc3)ncn2)c1,residual activity,[5],65%
same,residual activity,[11],100%
same,residual activity,[12],93%
same,residual activity,[15],124% (inactive)
COc1ccc(COc2ccc(Cc3cnc(N)nc3N)cc2OC)cc1,residual activity,[17],100%
same,residual activity,[1],81%
same,residual activity,[4],49%
same,residual activity,[5],4%
same,residual activity,[6],55%
same,residual activity,[7],-12%
same,residual activity,[8],68%
Nc1nccc(-c2c(-c3ccc(F)cc3)ncn2C2CCNCC2)n1,residual activity,[1],77%
same,residual activity,[4],100%
same,residual activity,[5],74%
same,residual activity,[6],118%
same,residual activity,[7],61%
same,residual activity,[18],83%
same,residual activity,[8],64%
CCN1/C(=C/C(C)=O)Sc2ccc(OC)cc21,residual activity,[19],75%
same,residual activity,[18],81%
same,residual activity,[8],77%
same,residual activity,[15],76% (inactive)
O=c1cc(N2CCOCC2)oc2c(-c3ccccc3)cccc12,residual activity,[19],68%
same,residual activity,[2],71%
same,residual activity,[3],64%
same,residual activity,[4],79%
same,residual activity,[5],71%
same,residual activity,[8],69%
O=C1Cc2c([nH]c3ccc([N+](=O)[O-])cc23)-c2ccccc2N1,residual activity,[17],79%
same,residual activity,[1],72%
same,residual activity,[4],72%
same,residual activity,[5],63%
same,residual activity,[18],49%
same,residual activity,[8],39%
same,residual activity,[9],49%
same,residual activity,[10],45%
same,residual activity,[11],75%
same,residual activity,[12],53%
